Results taken from ChEMBL document CHEMBL1961873, “Compounds: GSK PKIS; Assays: Nanosyn kinase panel” (2012).

system: Mast/stem cell growth factor receptor Kit (Homo sapiens), P10721 [T670I]; conditions: at 1 µM
Sequence (P10721 whole entry T670I): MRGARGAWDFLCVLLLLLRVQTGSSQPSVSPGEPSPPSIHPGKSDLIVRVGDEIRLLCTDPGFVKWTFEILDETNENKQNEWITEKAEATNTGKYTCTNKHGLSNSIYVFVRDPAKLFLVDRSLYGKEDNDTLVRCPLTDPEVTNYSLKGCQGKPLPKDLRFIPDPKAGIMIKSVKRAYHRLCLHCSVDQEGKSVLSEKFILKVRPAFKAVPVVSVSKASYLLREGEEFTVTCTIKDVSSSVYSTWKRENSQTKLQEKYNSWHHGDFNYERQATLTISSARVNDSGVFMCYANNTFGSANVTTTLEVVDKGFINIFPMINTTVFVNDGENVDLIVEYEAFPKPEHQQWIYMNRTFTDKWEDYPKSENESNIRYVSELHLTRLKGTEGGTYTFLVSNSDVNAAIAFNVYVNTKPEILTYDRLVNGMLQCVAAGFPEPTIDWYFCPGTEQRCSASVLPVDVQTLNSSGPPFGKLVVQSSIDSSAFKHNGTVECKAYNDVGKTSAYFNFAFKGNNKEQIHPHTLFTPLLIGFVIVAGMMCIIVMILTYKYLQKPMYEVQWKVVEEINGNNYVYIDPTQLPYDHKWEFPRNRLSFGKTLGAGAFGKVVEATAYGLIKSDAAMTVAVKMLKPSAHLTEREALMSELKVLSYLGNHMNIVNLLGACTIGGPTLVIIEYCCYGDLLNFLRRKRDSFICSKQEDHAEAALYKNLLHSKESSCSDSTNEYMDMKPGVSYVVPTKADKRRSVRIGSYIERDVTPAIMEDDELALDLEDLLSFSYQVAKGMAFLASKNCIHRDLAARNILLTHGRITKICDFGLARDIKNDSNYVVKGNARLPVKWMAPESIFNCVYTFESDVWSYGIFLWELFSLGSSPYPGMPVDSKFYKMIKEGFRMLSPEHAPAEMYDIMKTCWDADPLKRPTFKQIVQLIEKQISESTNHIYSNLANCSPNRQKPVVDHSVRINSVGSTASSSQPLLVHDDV

SMILES	inhibition
COc1ccc(-c2cc(-c3c[nH]nc3-c3ccccn3)ccn2)cc1	4.17%
CCCN(CCS(C)(=O)=O)Cc1ccc(-c2ccc3ncnc(Nc4ccc(OCc5cccc(F)c5)c(Cl)c4)c3c2)o1	3.62%
FC(F)(F)c1cccc(-c2nn3ncccc3c2-c2ccnc(Nc3ccc4c(c3)OCCO4)n2)c1	3.06%
CCNC(=O)O[C@H]1CN[C@H](C#Cc2cc3ncnc(Nc4ccc(OCc5cccc(F)c5)c(Cl)c4)c3s2)C1	0.45%
COC(=O)Nc1nc2ccc(S(=O)(=O)c3ccc(NC(=O)Nc4cc(C(F)(F)F)ccc4F)cc3)cc2[nH]1	-0.17%
CC(=O)Nc1cccc(C#Cc2cncnc2Nc2ccc(OCc3cccc(F)c3)c(Cl)c2)c1	-0.24%
CCOc1ccc2c(-c3ccnc(Nc4cccc(C(F)(F)F)c4)n3)cnn2n1	3.49%
CC(=O)NCc1cccc(C#Cc2cncnc2Nc2ccc(OCc3cccc(F)c3)c(Cl)c2)c1	1.39%
Cc1cccc2c1NC(=O)/C2=N\Nc1ccc(S(N)(=O)=O)cc1	7.06%
COc1ccc(-c2nn3ncccc3c2-c2ccnc(Nc3ccc4c(c3)OCCO4)n2)cc1	34.7%
Fc1ccc(-c2cc(-c3c[nH]nc3-c3ccccn3)ccn2)cc1	8.03%
CCN(CC)S(=O)(=O)c1ccc(OC)c(Nc2ncc(-c3ccccc3)o2)c1	48.3%
COc1cccc(-c2c[nH]c3c(N/N=C/c4ccncc4)ncnc23)c1	51.1%
c1ccc(-c2nc3n(c2-c2ccc4c(c2)OCO4)CCC3)nc1	2.64%
COc1cccc(-n2ncc3c(N/N=C/c4ccc(F)cc4)ncnc32)c1	5.91%
Nc1ncc(-c2cccc(S(N)(=O)=O)c2)c2scc(-c3ccc(F)c(Cl)c3)c12	5.82%
Cc1ccc2c(-c3ccnc(Nc4ccccc4)n3)c(-c3ccc(F)cc3)nn2n1	3.98%

SMILES	inhibition
CS(=O)(=O)CCNCc1ccc(-c2ccc3ncnc(Nc4ccc(OCc5ccccc5)c(C(F)(F)F)c4)c3c2)o1	2.42%
NC(=O)c1sc(-n2cnc3ccc(C(F)(F)F)cc32)cc1OCc1ccccc1Br	3.8%
CCn1c(-c2nonc2N)nc2ccccc21	0.55%
NS(=O)(=O)c1ccc(Nc2ncc(-c3ccccc3)o2)cc1	58.7%
COc1ccc2[nH]c3c4[nH]c5ccc(OC)cc5c4c4c(c3c2c1)C(=O)NC4=O	44.2%
Nc1nc(-c2ccc(F)cc2)c(-c2ccc3ncccc3n2)s1	5.34%
COc1ccc(CNC(=O)c2ccc(-c3cc(-c4nnc(C)o4)ccc3C)cc2)cc1	3.18%
O=C(O[C@H]1CN[C@H](C#Cc2cc3ncnc(Nc4ccc(Cc5ccccc5)cc4)c3s2)C1)N1CCOCC1	0.93%
N#Cc1c(NC(=O)CN2CCOCC2)sc2c1CCCC2	3.32%
Cc1cccc(Nc2ncc(-c3ccccc3)o2)c1	48%
O=C(Nc1n[nH]c2cc(-c3ccc(F)cc3)ccc12)C1CC1	4.92%
COC(=O)c1sc(-n2cnc3cc(OC)c(OC)cc32)cc1OCc1ccccc1C(F)(F)F	7.23%
Cc1ccc(O)cc1Nc1ccnc2cc(-c3ccccn3)ccc12	3.09%
CCc1nn2ncccc2c1-c1ccnc(NC2CC2)n1	2.12%
CCn1cc(-c2ccnc3[nH]ccc23)c(-c2cccc(NC(=O)Nc3ccc(OCc4ccccc4)cc3)c2)n1	-1.25%
COc1cc2c(cc1Nc1nc(Nc3ccsc3C(N)=O)c3cc[nH]c3n1)N(C(=O)CN(C)C)CCC2(C)C	16.2%
